{"source": "the supplement of paper PMC11732987", "about": "“Enantioselective OTUD7B fragment discovery through chemoproteomics screening and high-throughput optimisation” (Communications Chemistry, 2025)", "assay_in_all_cases": "log2 ratio of Biotin-Ahx-Ub-VS probe labelling (fragment/DMSO); higher = less target engagement (more negative = stronger competition), active = hit call of the paper (q ≤ 0.05, log2 ratio ≤ -1)", "details_in_all_cases": "compound concentration: 200 uM; treatment time: 3 h", "key": {"USP19": {"target": "T1, USP19 (UniProt O94966)", "T1 sequence (whole entry)": "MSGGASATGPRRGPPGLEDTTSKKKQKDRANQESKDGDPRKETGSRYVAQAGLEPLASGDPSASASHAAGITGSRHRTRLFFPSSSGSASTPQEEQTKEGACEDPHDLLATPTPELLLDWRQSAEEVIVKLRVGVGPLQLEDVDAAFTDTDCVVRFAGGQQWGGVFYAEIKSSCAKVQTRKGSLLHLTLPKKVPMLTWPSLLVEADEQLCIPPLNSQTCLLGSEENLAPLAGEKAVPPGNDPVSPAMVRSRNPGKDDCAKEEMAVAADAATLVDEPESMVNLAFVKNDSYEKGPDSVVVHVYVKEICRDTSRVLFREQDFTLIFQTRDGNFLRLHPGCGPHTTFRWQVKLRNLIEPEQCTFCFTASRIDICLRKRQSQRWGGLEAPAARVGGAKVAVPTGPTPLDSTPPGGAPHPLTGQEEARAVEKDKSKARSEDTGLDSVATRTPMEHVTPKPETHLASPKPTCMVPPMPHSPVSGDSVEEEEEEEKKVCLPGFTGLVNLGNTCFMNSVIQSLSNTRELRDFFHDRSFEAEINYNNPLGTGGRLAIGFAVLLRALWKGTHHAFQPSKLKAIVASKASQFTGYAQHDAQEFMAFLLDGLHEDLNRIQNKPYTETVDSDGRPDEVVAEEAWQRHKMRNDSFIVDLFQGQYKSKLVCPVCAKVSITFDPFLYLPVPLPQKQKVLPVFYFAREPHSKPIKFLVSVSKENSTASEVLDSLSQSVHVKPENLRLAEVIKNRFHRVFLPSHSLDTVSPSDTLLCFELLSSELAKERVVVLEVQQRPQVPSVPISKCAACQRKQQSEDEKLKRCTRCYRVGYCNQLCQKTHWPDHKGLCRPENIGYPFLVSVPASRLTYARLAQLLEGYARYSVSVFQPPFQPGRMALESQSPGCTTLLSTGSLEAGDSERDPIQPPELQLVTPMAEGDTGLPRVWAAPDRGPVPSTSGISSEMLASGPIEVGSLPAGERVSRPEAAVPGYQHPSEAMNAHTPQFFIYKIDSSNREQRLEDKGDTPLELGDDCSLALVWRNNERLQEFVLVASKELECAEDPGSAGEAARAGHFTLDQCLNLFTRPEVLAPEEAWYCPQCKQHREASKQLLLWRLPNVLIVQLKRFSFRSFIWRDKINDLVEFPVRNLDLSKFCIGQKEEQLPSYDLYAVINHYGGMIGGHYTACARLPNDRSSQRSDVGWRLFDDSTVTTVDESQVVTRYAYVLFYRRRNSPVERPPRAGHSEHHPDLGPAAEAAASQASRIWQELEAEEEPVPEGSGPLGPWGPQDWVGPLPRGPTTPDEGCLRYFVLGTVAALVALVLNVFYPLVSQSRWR", "how_it_was_run": "(§1)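 HEK293T lysate (495 µg per sample, in Tris/CHAPS/IGEPAL buffer with protease inhibitors) was treated in triplicate with fragment at 200 µM or with DMSO for 3 h. It was then treated with Biotin-Ahx-Ub-VS (0.5 µM final) for 1 h. Labelled DUBs were NeutrAvidin-enriched, digested with LysC and trypsin, and run by diaPASEF LC-MS/MS. Spectronaut label-free quantities were global-median-normalised. Values are average log2 ratios fragment/DMSO by unpaired t-test, using proteins with ≥2 unique peptides.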"}, "USP22": {"target": "T2, USP22 (UniProt Q9UPT9)", "T2 sequence (whole entry)": "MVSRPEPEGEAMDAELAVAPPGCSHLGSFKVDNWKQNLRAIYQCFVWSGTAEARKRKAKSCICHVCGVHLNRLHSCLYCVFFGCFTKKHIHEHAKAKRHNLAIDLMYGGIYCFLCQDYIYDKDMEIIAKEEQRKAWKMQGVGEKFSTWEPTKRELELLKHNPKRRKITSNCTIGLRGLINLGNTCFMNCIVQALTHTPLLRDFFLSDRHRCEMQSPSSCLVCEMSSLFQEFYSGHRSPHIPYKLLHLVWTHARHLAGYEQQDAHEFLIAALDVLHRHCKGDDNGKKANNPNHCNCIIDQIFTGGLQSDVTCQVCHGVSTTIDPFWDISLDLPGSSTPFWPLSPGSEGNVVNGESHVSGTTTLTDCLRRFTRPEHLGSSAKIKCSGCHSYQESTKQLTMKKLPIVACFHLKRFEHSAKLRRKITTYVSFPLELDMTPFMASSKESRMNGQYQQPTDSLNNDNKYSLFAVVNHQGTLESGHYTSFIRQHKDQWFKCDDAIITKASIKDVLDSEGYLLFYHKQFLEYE", "how_it_was_run": "as §1"}, "USP24": {"target": "USP24 (UniProt Q9UPU5)", "sequence (Q9UPU5 whole entry)": "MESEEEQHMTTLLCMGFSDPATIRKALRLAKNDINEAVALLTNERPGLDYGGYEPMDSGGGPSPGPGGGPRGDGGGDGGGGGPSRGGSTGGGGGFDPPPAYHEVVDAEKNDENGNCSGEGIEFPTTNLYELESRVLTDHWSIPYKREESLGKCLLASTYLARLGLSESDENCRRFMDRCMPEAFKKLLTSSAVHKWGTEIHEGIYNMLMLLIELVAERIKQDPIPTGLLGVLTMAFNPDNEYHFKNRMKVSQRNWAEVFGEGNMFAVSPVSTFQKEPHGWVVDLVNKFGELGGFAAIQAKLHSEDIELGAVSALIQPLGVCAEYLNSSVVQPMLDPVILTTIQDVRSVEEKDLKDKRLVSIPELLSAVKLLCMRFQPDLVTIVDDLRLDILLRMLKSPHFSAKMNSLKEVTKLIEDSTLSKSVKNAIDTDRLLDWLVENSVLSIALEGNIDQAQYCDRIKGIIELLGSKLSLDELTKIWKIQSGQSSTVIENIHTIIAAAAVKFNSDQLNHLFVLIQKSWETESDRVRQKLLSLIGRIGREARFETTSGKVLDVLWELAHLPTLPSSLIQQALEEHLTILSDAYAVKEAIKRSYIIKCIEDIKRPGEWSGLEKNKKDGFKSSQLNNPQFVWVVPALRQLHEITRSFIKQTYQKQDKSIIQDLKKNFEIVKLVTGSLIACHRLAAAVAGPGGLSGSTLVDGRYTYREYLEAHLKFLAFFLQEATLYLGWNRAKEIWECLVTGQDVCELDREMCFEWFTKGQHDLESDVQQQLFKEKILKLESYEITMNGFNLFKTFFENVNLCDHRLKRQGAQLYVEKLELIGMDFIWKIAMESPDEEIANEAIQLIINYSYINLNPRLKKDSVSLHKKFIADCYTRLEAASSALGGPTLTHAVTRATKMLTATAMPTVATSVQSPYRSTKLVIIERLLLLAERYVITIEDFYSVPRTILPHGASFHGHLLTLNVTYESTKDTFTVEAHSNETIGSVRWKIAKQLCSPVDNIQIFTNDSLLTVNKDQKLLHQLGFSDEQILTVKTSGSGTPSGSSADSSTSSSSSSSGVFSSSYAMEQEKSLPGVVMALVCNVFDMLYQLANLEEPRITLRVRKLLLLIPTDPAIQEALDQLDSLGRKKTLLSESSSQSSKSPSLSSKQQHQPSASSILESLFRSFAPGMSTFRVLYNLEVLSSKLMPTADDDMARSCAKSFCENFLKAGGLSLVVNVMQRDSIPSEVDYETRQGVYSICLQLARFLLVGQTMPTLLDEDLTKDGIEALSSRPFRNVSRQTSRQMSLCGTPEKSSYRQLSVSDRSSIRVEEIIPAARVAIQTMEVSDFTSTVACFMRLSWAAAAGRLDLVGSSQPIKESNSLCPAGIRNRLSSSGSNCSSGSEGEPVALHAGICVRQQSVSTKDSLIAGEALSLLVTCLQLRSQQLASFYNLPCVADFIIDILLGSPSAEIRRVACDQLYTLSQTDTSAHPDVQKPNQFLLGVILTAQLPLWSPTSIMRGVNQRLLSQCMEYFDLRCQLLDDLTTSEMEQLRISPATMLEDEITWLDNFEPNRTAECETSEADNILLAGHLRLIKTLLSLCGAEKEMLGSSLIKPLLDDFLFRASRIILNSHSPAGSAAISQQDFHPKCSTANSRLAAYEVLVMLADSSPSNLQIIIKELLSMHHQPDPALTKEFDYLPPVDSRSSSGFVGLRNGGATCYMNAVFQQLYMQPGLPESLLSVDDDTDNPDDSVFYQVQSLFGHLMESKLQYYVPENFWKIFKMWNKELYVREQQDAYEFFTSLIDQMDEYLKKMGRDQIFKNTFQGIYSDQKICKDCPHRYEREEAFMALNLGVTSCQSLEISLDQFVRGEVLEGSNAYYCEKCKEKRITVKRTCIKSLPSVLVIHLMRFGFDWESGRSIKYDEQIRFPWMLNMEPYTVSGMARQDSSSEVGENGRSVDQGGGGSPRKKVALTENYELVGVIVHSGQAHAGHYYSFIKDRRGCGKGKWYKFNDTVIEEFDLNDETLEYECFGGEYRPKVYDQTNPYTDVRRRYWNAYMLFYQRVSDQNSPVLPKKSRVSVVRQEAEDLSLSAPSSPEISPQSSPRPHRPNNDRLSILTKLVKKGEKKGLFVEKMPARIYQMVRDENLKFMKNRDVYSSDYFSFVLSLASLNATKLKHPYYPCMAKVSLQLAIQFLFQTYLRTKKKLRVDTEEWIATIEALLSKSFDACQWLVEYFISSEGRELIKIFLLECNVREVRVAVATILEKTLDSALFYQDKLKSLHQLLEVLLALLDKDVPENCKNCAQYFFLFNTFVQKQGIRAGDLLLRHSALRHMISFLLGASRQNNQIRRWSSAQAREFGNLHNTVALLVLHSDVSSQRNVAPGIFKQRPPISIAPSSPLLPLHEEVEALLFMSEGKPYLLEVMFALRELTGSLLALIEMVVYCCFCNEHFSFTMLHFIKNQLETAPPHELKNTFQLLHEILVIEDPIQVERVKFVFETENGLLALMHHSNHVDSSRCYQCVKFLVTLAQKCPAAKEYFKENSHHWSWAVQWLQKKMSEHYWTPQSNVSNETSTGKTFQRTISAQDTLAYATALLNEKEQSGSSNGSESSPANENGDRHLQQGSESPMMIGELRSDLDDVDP", "how_it_was_run": "as §1"}, "USP25": {"target": "T3, USP25 (UniProt Q9UHP3)", "T3 sequence (whole entry)": "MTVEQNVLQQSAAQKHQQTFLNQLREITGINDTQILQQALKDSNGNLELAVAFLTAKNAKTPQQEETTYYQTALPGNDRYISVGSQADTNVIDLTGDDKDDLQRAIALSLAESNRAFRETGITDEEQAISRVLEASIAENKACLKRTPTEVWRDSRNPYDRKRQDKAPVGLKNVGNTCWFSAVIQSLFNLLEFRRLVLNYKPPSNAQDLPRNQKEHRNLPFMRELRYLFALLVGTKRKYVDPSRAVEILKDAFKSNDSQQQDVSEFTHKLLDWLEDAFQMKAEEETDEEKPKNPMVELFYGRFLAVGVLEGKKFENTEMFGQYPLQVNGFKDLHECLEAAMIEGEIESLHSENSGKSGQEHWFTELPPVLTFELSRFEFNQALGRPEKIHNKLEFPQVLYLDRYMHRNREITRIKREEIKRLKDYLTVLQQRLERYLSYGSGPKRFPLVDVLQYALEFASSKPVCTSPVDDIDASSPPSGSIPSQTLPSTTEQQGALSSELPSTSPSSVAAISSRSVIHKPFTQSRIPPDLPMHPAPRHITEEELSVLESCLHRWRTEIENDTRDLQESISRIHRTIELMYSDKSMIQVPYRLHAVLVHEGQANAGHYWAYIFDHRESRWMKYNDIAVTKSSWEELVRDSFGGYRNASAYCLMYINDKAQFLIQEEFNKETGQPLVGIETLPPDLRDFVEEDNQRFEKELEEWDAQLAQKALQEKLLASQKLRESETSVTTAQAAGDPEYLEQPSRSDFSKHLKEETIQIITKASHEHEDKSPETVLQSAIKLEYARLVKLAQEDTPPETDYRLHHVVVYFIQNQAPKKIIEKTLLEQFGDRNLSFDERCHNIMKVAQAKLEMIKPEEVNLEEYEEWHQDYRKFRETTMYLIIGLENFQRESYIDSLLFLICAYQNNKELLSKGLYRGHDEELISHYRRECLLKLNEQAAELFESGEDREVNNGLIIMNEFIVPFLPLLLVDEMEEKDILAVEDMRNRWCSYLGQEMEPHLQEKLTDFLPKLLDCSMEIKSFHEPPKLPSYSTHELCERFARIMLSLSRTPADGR", "how_it_was_run": "as §1"}, "USP28": {"target": "T4, USP28 (UniProt Q96RU2)", "T4 sequence (whole entry)": "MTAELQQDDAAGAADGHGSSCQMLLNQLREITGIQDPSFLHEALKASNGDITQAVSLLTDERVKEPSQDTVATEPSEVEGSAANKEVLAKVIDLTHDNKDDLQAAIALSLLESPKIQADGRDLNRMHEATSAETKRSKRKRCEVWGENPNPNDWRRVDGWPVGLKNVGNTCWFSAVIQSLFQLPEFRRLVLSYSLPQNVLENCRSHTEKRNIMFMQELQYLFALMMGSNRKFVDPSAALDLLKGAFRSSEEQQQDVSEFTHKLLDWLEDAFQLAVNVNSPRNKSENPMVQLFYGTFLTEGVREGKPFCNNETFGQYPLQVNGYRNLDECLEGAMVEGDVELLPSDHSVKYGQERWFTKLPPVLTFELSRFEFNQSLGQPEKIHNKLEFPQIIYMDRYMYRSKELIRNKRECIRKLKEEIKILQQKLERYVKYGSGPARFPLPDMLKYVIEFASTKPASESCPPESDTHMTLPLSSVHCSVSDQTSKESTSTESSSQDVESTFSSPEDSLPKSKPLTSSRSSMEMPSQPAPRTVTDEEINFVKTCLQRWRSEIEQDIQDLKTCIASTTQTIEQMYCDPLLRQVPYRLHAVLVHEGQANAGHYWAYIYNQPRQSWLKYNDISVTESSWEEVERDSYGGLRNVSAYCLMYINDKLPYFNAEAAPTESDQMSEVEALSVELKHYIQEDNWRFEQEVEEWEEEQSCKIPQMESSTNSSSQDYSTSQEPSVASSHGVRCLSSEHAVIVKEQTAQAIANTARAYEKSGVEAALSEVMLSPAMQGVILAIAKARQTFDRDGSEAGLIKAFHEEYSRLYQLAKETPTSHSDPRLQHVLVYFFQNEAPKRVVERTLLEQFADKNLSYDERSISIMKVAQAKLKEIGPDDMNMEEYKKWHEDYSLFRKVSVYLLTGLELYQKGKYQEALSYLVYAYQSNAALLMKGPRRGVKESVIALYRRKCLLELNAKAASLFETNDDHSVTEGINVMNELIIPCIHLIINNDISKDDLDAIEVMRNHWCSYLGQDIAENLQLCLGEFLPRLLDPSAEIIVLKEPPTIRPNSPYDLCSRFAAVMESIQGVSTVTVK", "how_it_was_run": "as §1"}}, "note": "Unmarked numbers belong to inactive results."}
{"smiles": "O=C(CCl)N1c2ccccc2NC(=O)C12CCCC2", "values": [{"measurement": "log2 ratio of Biotin-Ahx-Ub-VS probe labelling", "setting": "USP19", "result": -0.0862}, {"measurement": "log2 ratio of Biotin-Ahx-Ub-VS probe labelling", "setting": "USP22", "result": 0.00548}, {"measurement": "log2 ratio of Biotin-Ahx-Ub-VS probe labelling", "setting": "USP24", "result": "-2.66 (active)"}, {"measurement": "log2 ratio of Biotin-Ahx-Ub-VS probe labelling", "setting": "USP25", "result": -0.252}, {"measurement": "log2 ratio of Biotin-Ahx-Ub-VS probe labelling", "setting": "USP28", "result": -0.397}]}
